Results on 17 compounds are retold here after PubChem BioAssay (Tox21).

Records with an inconclusive call do not appear. The source made the active and inactive calls. Unless noted, the call rests on the fitted dose curve; in most records, active means well fitted curve in the direction sought with a large enough effect in the repeat runs; inconclusive means weak or mixed curves; inactive means no such curve, though single readings can be large; an effect the other way counts as inactive or inconclusive.

Assay [1] can be described thus: qHTS assay to test for compound auto fluorescence at 535 nm (green) in HEK293 cells (AID 720680). For orientation: In qHTS, concentration-response curves come from the screen itself.
Assay [2] is described as follows: qHTS assay to test for compound auto fluorescence at 460 nm (blue) in HEK293 cell free culture (AID 720681). The method, boiled down: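 Blue fluorescence (Ex 405/Em 460 nm, triamterene-equivalent) was read immediately after pin transfer of compound or DMSO into medium (DMEM, 10% FBS) without cells.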
Assay [3] can be described thus: qHTS assay to test for compound auto fluorescence at 535 nm (green) in HEK293 cell free culture (AID 720682). The procedure, abridged: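 Read-out: 485/535 nm fluorescence intensity, calibrated against fluorescein. Medium only (DMEM + 10% FBS, no cells); test compound or DMSO vehicle added by pintool before plate reading.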
A short description of assay [4]: qHTS assay to test for compound auto fluorescence at 590 nm (red) in HEK293 cell free culture (AID 720683). The procedure, abridged: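 Red-channel autofluorescence of compounds in culture medium (DMEM, 10% FBS), no cells, measured at 540/590 nm. Rose Bengal sodium is the reference fluorophore for equivalence.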
The nature of assay [5]: qHTS assay to test for compound auto fluorescence at 590 nm (red) in HepG2 cell free culture (AID 720684). The method, boiled down: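 No cells present: MEM + 10% FBS only. Compound pinned in, red label read (540/590 nm). Activity = fluorescence equivalent to Rose Bengal sodium.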
Assay [6] can be described thus: qHTS assay to test for compound auto fluorescence at 460 nm (blue) in HepG2 cell free culture (AID 720685). The procedure, abridged:
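Cell-free plates of MEM plus 10% FBS received 23 nL compound or DMSO vehicle; blue-channel (405/460 nm) intensity scored against triamterene as reference fluorophore.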

The nature of assay [7]: qHTS assay to test for compound auto fluorescence at 460 nm (blue) in HepG2 cells (AID 720687). The procedure, abridged:
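Blue-channel autofluorescence (Ex/Em 405/460 nm, triamterene-equivalent) was measured after 1 hr compound exposure at 37 C, 5% CO2. Cells were HepG2, plated overnight at 37 C in MEM plus 10% FBS.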

Assay [8] is described as follows: qHTS assay to identify small molecule antagonists of the glucocorticoid receptor (GR) signaling pathway - cell viability counter screen (AID 720693). Further: nearly all actives have a fitted effect of over 55% in size. Further: potency means the concentration at half of the fitted maximal effect.
The nature of assay [9]: qHTS assay for identifying genotoxic compounds that show differential cytotoxicity against isogenic chicken DT40 cell lines with known DNA damage response pathways - wild type cell line (AID 743012). Further: nearly all actives have a fitted effect of over 60% in size. Further: potency means the concentration at half of the fitted maximal effect. The method, boiled down:
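Viability by ATP luminescence (CellTiter-Glo, 30 min RT) after 40 h compound treatment at 37 C/5% CO2, using 300 parental DNA repair-proficient DT40 cells per well.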

Assay [10] can be described thus: qHTS assay for identifying genotoxic compounds that show differential cytotoxicity against isogenic chicken DT40 cell lines with known DNA damage response pathways - Rev3 mutant cell line (AID 743014). Further: nearly all actives have a fitted effect of over 55% in size. Further: potency means the concentration at half of the fitted maximal effect.
Assay [11] is described as follows: qHTS assay for identifying genotoxic compounds that show differential cytotoxicity against isogenic chicken DT40 cell lines with known DNA damage response pathways - Rad54/Ku70 mutant cell line (AID 743015). Further: nearly all actives have a fitted effect of over 60% in size. Further: potency means the concentration at half of the fitted maximal effect.
Assay [12] is described as follows: qHTS assay to identify small molecule antagonists of the androgen receptor (AR) signaling pathway - cell viability counter screen (AID 743033; further: nearly all actives have a fitted effect of over 45% in size; further: potency means the concentration at half of the fitted maximal effect).
Assay [13] in a line: qHTS assay to identify small molecule antagonists of the androgen receptor (AR) signaling pathway using the MDA cell line - cell viability counter screen (AID 743041; further: nearly all actives have a fitted effect of over 45% in size; further: potency means the concentration at half of the fitted maximal effect). The procedure, abridged: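 Using the breast carcinoma line MDA-kb2 AR-luc, test chemicals were co-incubated with R1881 for 16 h; CellTiter-Fluor reagent, added at 15.5 h, provided a fluorescence measure of live cells.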

Assay [14] is described as follows: qHTS assay to test for compound auto fluorescence at 535 nm (green) in HepG2 cell free culture (AID 720686).
Assay [15] addresses Androgen receptor (Homo sapiens) (UniProt P10275). Kind of assay: qHTS assay to identify small molecule antagonists of the androgen receptor (AR) signaling pathway (AID 743035; active means well fitted inhibition curve with a large enough effect in the signal ratio in the repeat runs, not every such curve was filed as active; the % refers to the signal ratio; further: potency means the concentration at half of the fitted maximal effect). The method, boiled down:
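Antagonist mode: AR-bla HEK293 cells co-treated with test compounds and agonist R1881 for 16 h at 37C, 5% CO2. Beta-lactamase activity read as FRET fluorescence after 2 h room-temperature substrate loading.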

For assay [16] the target is unchanged. Kind of assay: qHTS assay to identify small molecule agonists of the androgen receptor (AR) signaling pathway (AID 743036; active means well fitted activation curve with a large enough effect in the signal ratio in the repeat runs, with a control signal flat, not every such curve was filed as active; the % refers to the signal ratio). The method, boiled down: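 HEK293 cells stably carrying a UAS-driven beta-lactamase reporter (GeneBLAzer AR-UAS-bla-GripTite) were plated at 2,000 cells/well, rested 4 h at 37C, then exposed to compounds in DMSO for 16 h. LiveBLAzer B/G FRET substrate was added for 2 h at room temperature; fluorescence read.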

Assay [17] shares this target. Kind of assay: qHTS assay to identify small molecule agonists of the androgen receptor (AR) signaling pathway using the MDA cell line (AID 743040; further: nearly all actives have a fitted effect of over 20% in size). The procedure, abridged:
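Stable MMTV-luciferase reporter in MDA-kb2 cells; note the promoter carries GR as well as AR response elements. 16 h compound treatment, 37C, 0% CO2; ONE-Glo luminescence endpoint.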

Assay [18] has the same target. Nature of the assay: qHTS assay to identify small molecule antagonists of the androgen receptor (AR) signaling pathway using the MDA cell line (AID 743042; further: nearly all actives have a fitted effect of over 55% in size). The procedure, abridged: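 Antagonist mode: compounds plus R1881 agonist added to MDA-kb2 AR-luc cells, incubated 16 h at 37C. Luciferase reporter luminescence quantified, with multiplexed CellTiter-Fluor readout for cell viability.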

The target in assay [19] is Glucocorticoid receptor (Homo sapiens) (UniProt P04150). Kind of assay: qHTS assay to identify small molecule agonists of the glucocorticoid receptor (GR) signaling pathway (AID 720691; active means well fitted activation curve with a large enough effect in the signal ratio in the repeat runs, not every such curve was filed as active; the % refers to the signal ratio). Particulars: GR-bla HeLa, beta-lactamase reporter ratio, 18 h; activation: at 62.4 µM (top of the series). The procedure, abridged: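 Agonist-mode qHTS in HeLa cells stably expressing a glucocorticoid-response-element beta-lactamase reporter. Fluorescence intensity read with FRET substrate (2 h, room temperature) after 18 h compound treatment at 37 C.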

The target is the same in assay [20]. Kind of assay: qHTS assay to identify small molecule antagonists of the glucocorticoid receptor (GR) signaling pathway (AID 720692; active means well fitted inhibition curve with a large enough effect in the signal ratio in the repeat runs, not every such curve was filed as active; the % refers to the signal ratio; further: potency means the concentration at half of the fitted maximal effect). The procedure, abridged:
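Inhibition of dexamethasone-driven (5 nM final) beta-lactamase expression was measured in GRE-reporter HeLa cells over 18 h at 37C. Fluorescence was read after 2 h with the B/G FRET substrate at room temperature.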

Androgen receptor (Homo sapiens), sequence (P10275 whole entry, looked up): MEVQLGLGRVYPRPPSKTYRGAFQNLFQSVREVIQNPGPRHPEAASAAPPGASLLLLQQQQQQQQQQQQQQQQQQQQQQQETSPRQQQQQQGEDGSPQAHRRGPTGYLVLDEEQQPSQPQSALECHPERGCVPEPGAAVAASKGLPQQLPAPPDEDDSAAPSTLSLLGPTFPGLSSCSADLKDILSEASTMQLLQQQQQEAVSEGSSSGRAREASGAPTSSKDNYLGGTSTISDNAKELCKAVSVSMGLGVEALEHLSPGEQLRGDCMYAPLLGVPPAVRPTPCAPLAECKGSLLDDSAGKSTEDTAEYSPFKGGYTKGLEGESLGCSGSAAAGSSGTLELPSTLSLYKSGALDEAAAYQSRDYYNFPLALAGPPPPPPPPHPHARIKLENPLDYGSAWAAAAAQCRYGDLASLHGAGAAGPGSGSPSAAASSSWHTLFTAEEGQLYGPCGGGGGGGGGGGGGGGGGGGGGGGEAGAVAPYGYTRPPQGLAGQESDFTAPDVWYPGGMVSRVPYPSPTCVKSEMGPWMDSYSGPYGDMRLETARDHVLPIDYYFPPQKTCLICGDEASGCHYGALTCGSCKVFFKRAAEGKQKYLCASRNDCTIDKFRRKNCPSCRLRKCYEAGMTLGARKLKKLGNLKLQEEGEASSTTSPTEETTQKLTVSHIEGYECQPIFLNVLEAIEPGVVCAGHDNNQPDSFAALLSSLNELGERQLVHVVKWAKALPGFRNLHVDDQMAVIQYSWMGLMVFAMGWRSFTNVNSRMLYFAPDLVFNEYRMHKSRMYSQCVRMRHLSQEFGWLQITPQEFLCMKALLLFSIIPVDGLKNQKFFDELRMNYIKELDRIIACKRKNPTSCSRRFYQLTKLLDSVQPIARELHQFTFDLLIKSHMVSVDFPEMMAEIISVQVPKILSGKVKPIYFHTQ
Glucocorticoid receptor (Homo sapiens), sequence (P04150 whole entry, looked up): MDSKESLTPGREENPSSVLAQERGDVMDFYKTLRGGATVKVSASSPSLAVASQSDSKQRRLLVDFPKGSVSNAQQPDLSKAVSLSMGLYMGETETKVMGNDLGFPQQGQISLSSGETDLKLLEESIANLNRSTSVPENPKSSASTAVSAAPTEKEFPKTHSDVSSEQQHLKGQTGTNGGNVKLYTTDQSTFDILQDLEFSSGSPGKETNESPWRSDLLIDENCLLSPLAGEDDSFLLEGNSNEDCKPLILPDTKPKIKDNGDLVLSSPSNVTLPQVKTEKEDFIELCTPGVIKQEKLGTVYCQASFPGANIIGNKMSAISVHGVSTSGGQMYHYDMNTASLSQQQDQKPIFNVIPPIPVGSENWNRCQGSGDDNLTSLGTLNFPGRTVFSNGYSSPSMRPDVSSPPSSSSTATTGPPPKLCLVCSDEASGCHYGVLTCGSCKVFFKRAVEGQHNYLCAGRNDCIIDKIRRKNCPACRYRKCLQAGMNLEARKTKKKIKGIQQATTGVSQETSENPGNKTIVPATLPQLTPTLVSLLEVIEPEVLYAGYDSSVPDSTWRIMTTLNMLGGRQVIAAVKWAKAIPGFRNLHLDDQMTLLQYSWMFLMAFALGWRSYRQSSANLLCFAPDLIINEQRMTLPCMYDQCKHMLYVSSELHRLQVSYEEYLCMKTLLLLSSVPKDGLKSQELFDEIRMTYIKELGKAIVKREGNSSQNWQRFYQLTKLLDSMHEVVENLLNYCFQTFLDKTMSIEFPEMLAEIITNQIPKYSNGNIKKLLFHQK

With `CC[C@H](C)[C@H]1O[C@]2(C=C[C@@H]1C)C[C@@H]1C[C@@H](C/C=C(\C)[C@@H](O[C@H]3C[C@H](OC)[C@@H](O[C@H]4C[C@H](OC)[C@@H](NC)[C@H](C)O4)[C@H](C)O3)[C@@H](C)/C=C/C=C3\CO[C@@H]4[C@H](O)C(C)=C[C@@H](C(=O)O1)[C@]34O)O2`, the compound was called inactive in assay [1], in assay [3], in assay [4] and in assay [5]. The Potency entry in assay [2], in assay [6] and in assay [7] was “inactive” each time. Moreover, the Potency in [8] was 12.3 µM (active); in assay [9], 0.686 µM (active); in [10], 0.686 µM (active); in [11] it was 0.864 µM (active); in assay [12], 2.19 µM (active); in assay [13] it was 21.7 µM (active).
As for `CNN`, the outcome in assay [1], in [3], in assay [4] and in assay [5] was inactive. Besides, the Potency result in assay [2], in assay [6], in assay [14], in assay [7], in assay [8] and in assay [9] was “inactive” throughout. For the same compound, the Potency entry in assay [11], in assay [12] and in [13] was “inactive” in each case.
`Cc1ccc(C)c2ccccc12`: the compound was called inactive in assay [1], in assay [3], in assay [4], in assay [5], in [16] and in [17]. Further, the Potency entry in assay [2], in assay [6], in assay [7], in assay [8], in assay [9] and in assay [10] was “inactive” in each case. The Potency result in [11], in [12], in [15], in assay [13] and in assay [18] was “inactive” in each case.
`[Cl-].[Cl-].[Sn+2]`: the compound was called inactive in assay [1], in assay [3], in [4] and in [5]. Also, the Potency result in [2], in assay [6], in [14], in assay [7], in assay [9] and in [10] was “inactive” throughout. Also, the Potency entry in assay [11], in [12] and in assay [13] was “inactive” throughout.
On to `O=S(=O)(NS(=O)(=O)C(F)(F)F)C(F)(F)F`, for which the outcome in assay [1], in assay [3], in assay [4] and in assay [5] was inactive. Besides, the Potency result in [2], in assay [6], in assay [14], in assay [7], in assay [9] and in assay [10] was “inactive” each time. The Potency entry in assay [11], in [12] and in assay [13] was “inactive” in each case.
In the case of `COP(=S)(NC(C)C)Oc1ccc(C)cc1[N+](=O)[O-]` (stereo unspecified), the result in [1], in assay [3], in assay [4] and in [5] was inactive. Further, the Potency entry in [2], in assay [6], in [7], in assay [19], in [8] and in assay [12] was “inactive” each time. Further, the figures for the Potency in assay [9] and in assay [11] were 54.5 µM (active) and 61.1 µM (active), respectively.
Regarding `O=S1(=O)OCC2C(CO1)C1(Cl)C(Cl)=C(Cl)C2(Cl)C1(Cl)Cl` (stereo unspecified), the compound was classed as inactive in assay [1], in assay [3], in [4] and in [5]. Besides, the Potency result in [2], in [6], in assay [7] and in assay [19] was “inactive” in each case. The Potency in [20] was 17.4 µM (active); in assay [9] it was 24.3 µM (active); in assay [10], 10.9 µM (active); in [11], 27.3 µM (active).
Take `COP(=O)(OC)Oc1ccc([N+](=O)[O-])cc1`: the compound was classed as inactive in assay [1], in assay [3], in [4] and in assay [5]. The Potency entry in assay [2], in assay [6], in [14], in [7], in assay [8] and in assay [11] was “inactive” throughout. In assay [12], the Potency result is “inactive”.
In the case of `CC(C)[C@@H](Nc1ccc(C(F)(F)F)cc1Cl)C(=O)OC(C#N)c1cccc(Oc2ccccc2)c1` (stereo partly specified), the call in [1], in assay [3], in assay [4] and in assay [5] was inactive. The Potency result in [2], in assay [6], in assay [14], in assay [7], in assay [9] and in assay [10] was “inactive” in each case. Moreover, the Potency entry in assay [11], in [12] and in [13] was “inactive” in each case.
In the case of `CCCCCCC[CH2][Sn]([Cl])([Cl])[CH2]CCCCCCC`, the Potency in assay [15] was 21.9 µM (active).
As to `O=NN(CCO)CCO`, the Potency entry in [15] was “inactive”. The outcome in [16] was inactive.
For the compound `CCNS(=O)(=O)C(F)(F)C(F)(F)C(F)(F)C(F)(F)C(F)(F)C(F)(F)C(F)(F)C(F)(F)F`, the result in assay [16] was inactive.
Turning to `COC(=O)c1ccccc1S(=O)(=O)NC(=O)Nc1nc(C)nc(OC)n1`, the outcome in assay [1], in [3], in assay [4] and in assay [5] was inactive. The Potency result in assay [6], in [14], in [7], in assay [8], in assay [9] and in assay [10] was “inactive” in each case. In addition, the Potency result in assay [11], in [12] and in assay [13] was “inactive” in each case.
With `O.O.O.O.O.O.O.O=S(=O)([O-])[O-].[Co+2]`, the result in [1], in [3] and in assay [4] was inactive. The Potency result in assay [6], in [14], in assay [7], in assay [8], in assay [9] and in assay [10] was “inactive” throughout. In addition, the Potency entry in assay [11], in [12] and in assay [13] was “inactive” in each case.
Regarding `Cc1ccccc1OP(=O)(Oc1ccccc1C)Oc1ccccc1C`, the result in assay [1], in assay [3], in assay [5] and in [17] was inactive. Also, the Potency entry in assay [6], in assay [14], in assay [7], in assay [19], in assay [8] and in [12] was “inactive” each time. Besides, the Potency result in [13] and in assay [18] was “inactive” each time. For the same compound, the results for the Potency in assay [20], in assay [10] and in [11] were 27.6 µM (active), 54.7 µM (active) and 30.8 µM (active), respectively.
Consider `FC(F)C(F)(F)OCC(Cn1cncn1)c1ccc(Cl)cc1Cl` (stereo unspecified), for which the compound was called inactive in assay [1], in assay [3], in assay [4] and in assay [5]. Moreover, the Potency entry in [6], in assay [14], in assay [7] and in [19] was “inactive” throughout. The Potency is 3.05 µM (active) in [9], 4.83 µM (active) in assay [10], 7.65 µM (active) in assay [11] and 54.6 µM (active) in assay [12].
Consider `ClSC(Cl)(Cl)Cl`, for which the compound was called inactive in assay [1], in [3], in assay [4] and in [5]. Also, the Potency entry in [6], in [14], in assay [7], in [8], in assay [9] and in [10] was “inactive” throughout. For the same compound, the Potency entry in assay [11], in assay [12] and in assay [13] was “inactive” each time.
